Measurements from PubChem BioAssay (Tox21).
Inconclusive results are not listed. A structure can be active in one record and inactive in another. The source made the active and inactive calls. Unless noted, the call rests on the fitted dose curve.

Columns and labels:
[1] = Nuclear factor erythroid 2-related factor 2/antioxidant responsive element (Nrf2/ARE) small molecule agonists: qHTS cell viability counter screen in human keratinocytes (AID 1919968; active means well fitted curve in the direction sought with a large enough effect in the repeat runs; an effect the other way counts as inactive or inconclusive; further: nearly all actives have a fitted effect of over 55% in size; further: potency means the concentration at half of the fitted maximal effect)
Procedure, shortened: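 Viability counter-screen: KeratinoSens reporter cells, DMSO-delivered compounds, 23 h at 37 C, CellTiter-Fluor fluorescence.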

[2] = Nuclear factor erythroid 2-related factor 2/antioxidant responsive element (Nrf2/ARE) small molecule agonists: luciferase reporter gene qHTS assay in human keratinocytes (AID 1919969); further: nearly all actives have a fitted effect of over 35% in size; further: potency means the concentration at half of the fitted maximal effect
[3] = target: Gonadotropin-releasing hormone receptor (Homo sapiens) (UniProt P30968); test: Human gonadotropin-releasing hormone receptor (GnRHR) small molecule agonists, calcium flux assay in GnRHR-HEK293 cells (AID 1920063); further: nearly all actives have a fitted effect of over 35% in size
Procedure, shortened: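 Tox21-format agonist screen using human GnRHR-expressing HEK293 cells and a fluorescent calcium dye; kinetic 3-min fluorescence reading after compound addition, 15-point concentration series run in triplicate.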

[4] = target: KiSS-1 receptor (Homo sapiens) (UniProt Q969F8); test: Human kisspeptin (KISS1R) small molecule agonists, calcium flux assay in KISS1R-HEK293 cells (AID 1920064; active means well fitted curve in the direction sought with a large enough effect in the repeat runs; an effect the other way counts as inactive or inconclusive)
Procedure, shortened: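 Intracellular calcium mobilization in KISS1R-HEK293 cells was recorded by fluorescence (Ex/Em 480/540) for 3 min following compound addition to cells pre-loaded 1 h with calcium dye.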

[5] = G protein-coupled receptor (GPCR) small molecule agonists, calcium flux assay: HEK293 wild type cell line counter screen (AID 1920065)
Procedure, shortened: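 In this agonist-mode screen, ATP is the positive control and DMSO the vehicle. Cells grow 18 h before a 1 h dye incubation at 37 C; signal is taken at Ex/Em 480/540 over 3 min.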

[6] = p53 small molecule agonists, cell-based qHTS assay with human liver microsomes (AID 1963577)
Procedure, shortened: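 p53RE-bla reporter cells were pre-incubated 5 h at 37 C, then treated with compounds plus human liver microsomes (0.5 mg/mL final) and NADPH (0.5 mg/mL final) for 16 h at 37 C. Beta-lactamase activity was read by LiveBLAzer fluorescence after 2 h at room temperature.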

[7] = p53 small molecule agonists, cell-based qHTS assay with rat liver microsomes (AID 1963578)
Procedure, shortened: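 p53RE-bla cells were exposed to compounds together with rat liver microsomes (0.5 mg/mL final) and NADPH (0.5 mg/mL final) for 16 h at 37 C, then read by LiveBLAzer beta-lactamase fluorescence after 2 h at room temperature.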

[8] = p53 small molecule agonists, cell-based qHTS assay with human liver microsomes: qHTS cell viability counter screen (AID 1963579); further: nearly all actives have a fitted effect of over 45% in size
Procedure, shortened: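 p53RE-bla cells (4,000/well) were pre-incubated 5 h at 37 C, then given compounds in DMSO plus human liver microsomes (0.5 mg/mL final) and NADPH (0.5 mg/mL final) for 16 h at 37 C. Viability was read by CellTiter-Glo luminescence.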

[9] = p53 small molecule agonists, cell-based qHTS assay with rat liver microsomes: qHTS cell viability counter screen (AID 1963580); further: nearly all actives have a fitted effect of over 45% in size; further: potency means the concentration at half of the fitted maximal effect
Procedure, shortened: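 Intracellular ATP, by CellTiter-Glo luminescence, defines viability. HCT-116 p53RE-bla cells, 4,000 per well, were compound-treated in the presence of rat liver microsomes and NADPH for 16 h at 37 C.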

[10] = p53 small molecule agonists, cell-based qHTS assay: qHTS cell viability counter screen (AID 1963581); further: nearly all actives have a fitted effect of over 45% in size
Procedure, shortened: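 Compounds are pinned onto HCT-116 p53RE-bla cells and left 16 h at 37 C. Following the reporter FRET read, ATP is quantified by CellTiter-Glo luminescence after 30 min at room temperature.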

[11] = p53 small molecule agonists, cell-based qHTS assay (AID 1963582; active means well fitted activation curve with a large enough effect in the signal ratio in the repeat runs, not every such curve was filed as active; the % refers to the signal ratio)
Procedure, shortened: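 Agonist activity was scored from beta-lactamase FRET fluorescence in p53RE-bla cells treated 16 h at 37 C with compounds in DMSO, substrate incubation being 2 h at room temperature.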

[12] = target: 5-hydroxytryptamine receptor 2A (Homo sapiens) (UniProt P28223); test: 5-hydroxytryptamine receptor 2A (HTR2A) small molecule antagonists, cell-based qHTS assay (AID 1963586); further: nearly all actives have a fitted effect of over 45% in size
Procedure, shortened: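 Antagonist-mode intracellular calcium assay: DOI (4 nM) added after 5 min compound pre-incubation at room temperature to dye-loaded HTR2A-CHO cells. Fluorescence followed for 3 min, sampled every second.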

[13] = target: 5-hydroxytryptamine receptor 2A (Homo sapiens) (UniProt P28223); test: 5-hydroxytryptamine receptor 2A (HTR2A) small molecule agonists, cell-based qHTS assay (AID 1963587); further: nearly all actives have a fitted effect of over 30% in size
Procedure, shortened: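 Kinetic calcium-flux fluorescence (2 min, 1 sec intervals) after compound addition in agonist mode. HTR2A-CHO cells were cultured 18 h, then dye-loaded 1 h at 37 C.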

[14] = target: Muscarinic acetylcholine receptor M1 (Homo sapiens) (UniProt P11229); test: Cholinergic receptor muscarinic 1 (CHRM1) small molecule antagonists, cell-based qHTS assay (AID 1963588); further: nearly all actives have a fitted effect of over 40% in size
Procedure, shortened: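 CHRM1-CHO calcium-flux assay, antagonist mode. Cells were seeded 18 h, dye-loaded 1 h at 37 C and given compound for 5 min at RT, then acetylcholine was added at 50nM. FDSS fluorescence was read 3 min; 15 concentrations, three runs.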

[15] = target: Muscarinic acetylcholine receptor M1 (Homo sapiens) (UniProt P11229); test: Cholinergic receptor muscarinic 1 (CHRM1) small molecule agonists, cell-based qHTS assay (AID 1963589); further: nearly all actives have a fitted effect of over 35% in size
Procedure, shortened: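 Stable CHRM1-CHO cells (human receptor) were incubated 18 h, dye-loaded for 1 h at 37 C and exposed to test compounds for agonist activity, with calcium-dependent fluorescence followed kinetically.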

[16] = cAMP Responsive Elements (CRE) small molecule agonists, cell-based qHTS assay (AID 1963590)
Procedure, shortened: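 FRET-based beta-lactamase readout (LiveBLAzer B/G, 2 h RT) quantified CRE activation in HEK 293T CRE-bla cells after 3 h treatment with DMSO-dissolved compounds.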

[17] = cAMP Responsive Elements (CRE) small molecule antagonists, cell-based qHTS assay (AID 1963591; active means well fitted inhibition curve with a large enough effect in the signal ratio in the repeat runs, not every such curve was filed as active; the % refers to the signal ratio)
Procedure, shortened: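 qHTS in CRE-bla HEK 293T cells: compound in DMSO, then 0.25 uM NKH477 (final), 3 h at 37 °C/5% CO2; beta-lactamase FRET read-out after 2 h substrate incubation.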

[18] = target: Beta-2 adrenergic receptor (Homo sapiens) (UniProt P07550); test: Adrenergic beta2 receptor (ADRB2) small molecule antagonists, cell-based qHTS assay (AID 1963592); further: series mostly up to about 92 µM; nearly all actives have a fitted effect of over 50% in size
Procedure, shortened: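 Cells (CHO, stable ADRB2 overexpression) incubated 18-20hr at 37C; compounds added from DMSO; agonist mix (1nM isoproterenol, 100uM IBMX, 25uM Ro-20-1724) added; 0.5hr RT; d2-cAMP and anti-cAMP-cryptate added; 1hr RT; 665/615 nm read.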

[19] = target: D(2) dopamine receptor (Homo sapiens) (UniProt P14416); test: Dopamine D2 receptor (DRD2) small molecule agonists, cell-based qHTS assay (AID 1963594); further: nearly all actives have a fitted effect of over 35% in size
Procedure, shortened: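 cAMP accumulation in DRD2-HEK293 cells measured by HTRF after 1 h detection; compounds added 10 min before NKH477 (200nM […]) forskolin-analogue stimulation, 30 min at room temperature, with Ro20-1724 present at 0.1 mM final.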

[20] = target: D(2) dopamine receptor (Homo sapiens) (UniProt P14416); test: Dopamine D2 receptor (DRD2) small molecule antagonists, cell-based qHTS assay (AID 1963595; active means well fitted inhibition curve with a large enough effect in the signal ratio in the repeat runs, with a control signal flat; the % refers to the signal ratio)
Procedure, shortened: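 Antagonist mode in DRD2-HEK293 cells: after compound addition with 0.1 mM Ro20-1724, cells received quinpirole (12 nM) and NKH477 (200 nM) for 30 min at room temperature; HTRF cAMP read after 1 h detection.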
On the % scale 0 is the no-effect control and ±100 the full control effect.

Chain of KiSS-1 receptor (Homo sapiens) (Q969F8 whole entry, looked up): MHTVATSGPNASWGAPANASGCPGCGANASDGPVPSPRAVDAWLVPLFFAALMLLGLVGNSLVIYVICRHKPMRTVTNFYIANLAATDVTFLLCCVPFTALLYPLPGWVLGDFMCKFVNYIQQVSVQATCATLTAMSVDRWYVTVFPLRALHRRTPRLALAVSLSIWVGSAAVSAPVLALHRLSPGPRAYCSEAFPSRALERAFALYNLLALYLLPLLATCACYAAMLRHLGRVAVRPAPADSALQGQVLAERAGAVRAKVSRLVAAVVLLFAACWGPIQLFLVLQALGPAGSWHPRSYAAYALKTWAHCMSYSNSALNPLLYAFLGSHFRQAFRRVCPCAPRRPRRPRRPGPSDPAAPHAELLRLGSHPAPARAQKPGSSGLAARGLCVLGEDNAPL
Chain of D(2) dopamine receptor (Homo sapiens) (P14416 whole entry, looked up): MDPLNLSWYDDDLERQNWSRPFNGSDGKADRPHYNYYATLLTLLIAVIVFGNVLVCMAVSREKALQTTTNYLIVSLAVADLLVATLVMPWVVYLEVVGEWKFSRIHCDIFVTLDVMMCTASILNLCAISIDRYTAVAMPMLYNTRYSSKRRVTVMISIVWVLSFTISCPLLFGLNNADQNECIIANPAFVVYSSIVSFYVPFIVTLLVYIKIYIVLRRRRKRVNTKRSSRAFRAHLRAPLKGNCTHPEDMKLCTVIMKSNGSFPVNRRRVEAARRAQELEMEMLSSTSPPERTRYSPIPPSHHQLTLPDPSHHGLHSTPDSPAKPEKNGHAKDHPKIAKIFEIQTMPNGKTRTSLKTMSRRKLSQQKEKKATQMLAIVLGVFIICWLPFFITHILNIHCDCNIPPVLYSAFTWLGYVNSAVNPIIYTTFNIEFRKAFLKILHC
Chain of Gonadotropin-releasing hormone receptor (Homo sapiens) (P30968 whole entry, looked up): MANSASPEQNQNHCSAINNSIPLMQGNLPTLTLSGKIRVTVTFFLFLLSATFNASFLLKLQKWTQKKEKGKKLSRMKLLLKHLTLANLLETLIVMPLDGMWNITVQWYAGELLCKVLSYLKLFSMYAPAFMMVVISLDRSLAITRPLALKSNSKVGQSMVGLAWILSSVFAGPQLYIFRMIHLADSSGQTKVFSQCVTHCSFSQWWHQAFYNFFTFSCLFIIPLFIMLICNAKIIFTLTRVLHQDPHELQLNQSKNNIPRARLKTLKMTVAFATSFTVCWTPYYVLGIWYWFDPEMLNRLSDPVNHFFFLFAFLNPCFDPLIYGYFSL
Chain of Muscarinic acetylcholine receptor M1 (Homo sapiens) (P11229 whole entry, looked up): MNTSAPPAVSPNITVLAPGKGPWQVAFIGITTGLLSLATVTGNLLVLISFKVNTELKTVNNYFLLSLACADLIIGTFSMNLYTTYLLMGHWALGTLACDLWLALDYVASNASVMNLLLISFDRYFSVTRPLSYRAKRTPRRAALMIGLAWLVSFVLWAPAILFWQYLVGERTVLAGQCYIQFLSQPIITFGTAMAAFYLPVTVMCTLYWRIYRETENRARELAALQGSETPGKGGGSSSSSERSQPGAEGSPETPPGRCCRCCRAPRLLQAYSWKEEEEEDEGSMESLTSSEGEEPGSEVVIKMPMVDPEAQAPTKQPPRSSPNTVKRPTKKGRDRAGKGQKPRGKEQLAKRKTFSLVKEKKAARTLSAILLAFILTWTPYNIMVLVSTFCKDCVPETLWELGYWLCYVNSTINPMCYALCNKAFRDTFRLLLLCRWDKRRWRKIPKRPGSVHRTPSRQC
Chain of Beta-2 adrenergic receptor (Homo sapiens) (P07550 whole entry, looked up): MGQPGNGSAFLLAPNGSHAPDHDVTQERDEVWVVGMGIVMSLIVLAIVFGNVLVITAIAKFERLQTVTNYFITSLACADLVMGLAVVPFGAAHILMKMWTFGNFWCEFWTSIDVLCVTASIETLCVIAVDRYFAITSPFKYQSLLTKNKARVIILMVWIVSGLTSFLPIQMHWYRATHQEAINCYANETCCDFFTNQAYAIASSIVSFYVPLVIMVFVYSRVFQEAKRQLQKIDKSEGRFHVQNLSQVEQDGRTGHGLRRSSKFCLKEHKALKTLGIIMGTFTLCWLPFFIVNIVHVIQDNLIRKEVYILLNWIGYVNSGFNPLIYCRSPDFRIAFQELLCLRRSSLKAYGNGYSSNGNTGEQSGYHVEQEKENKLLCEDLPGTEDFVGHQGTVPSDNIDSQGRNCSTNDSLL
Chain of 5-hydroxytryptamine receptor 2A (Homo sapiens) (P28223 whole entry, looked up): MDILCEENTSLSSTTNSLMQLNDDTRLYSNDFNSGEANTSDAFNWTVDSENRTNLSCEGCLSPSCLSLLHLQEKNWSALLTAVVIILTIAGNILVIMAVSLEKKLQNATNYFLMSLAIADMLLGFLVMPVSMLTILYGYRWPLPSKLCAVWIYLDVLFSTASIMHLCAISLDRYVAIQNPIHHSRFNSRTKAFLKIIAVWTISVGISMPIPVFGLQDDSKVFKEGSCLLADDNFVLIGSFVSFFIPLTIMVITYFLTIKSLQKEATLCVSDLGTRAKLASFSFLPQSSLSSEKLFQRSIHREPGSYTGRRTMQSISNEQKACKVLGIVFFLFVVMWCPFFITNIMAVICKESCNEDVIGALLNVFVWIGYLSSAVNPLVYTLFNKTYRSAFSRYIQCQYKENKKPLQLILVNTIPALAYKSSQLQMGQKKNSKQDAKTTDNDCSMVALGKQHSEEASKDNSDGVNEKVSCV

CC/C(C)=N/O
inactive: Potency [1] | Potency [2] | Potency [3] | Potency [4] | Potency [5] | Potency [6] | Potency [7] | Potency [8] | Potency [9] | Potency [10] | Potency [11] | Potency [12] | Potency [13] | Potency [14] | Potency [15] | Potency [16] | Potency [17] | Potency [18] | Potency [19] | Potency [20]

CCCCCCCC(=O)OCC(COC(=O)CCCCCCC)OC(=O)CCCCCCC
inactive: Potency [1] | Potency [2] | Potency [3] | Potency [4] | Potency [5] | Potency [6] | Potency [7] | Potency [8] | Potency [9] | Potency [10] | Potency [11] | Potency [12] | Potency [13] | Potency [14] | Potency [15] | Potency [16] | Potency [17] | Potency [18] | Potency [19] | Potency [20]

CCc1ccccc1CC
inactive: Potency [1] | Potency [2] | Potency [3] | Potency [4] | Potency [5] | Potency [6] | Potency [7] | Potency [8] | Potency [9] | Potency [10] | Potency [11] | Potency [12] | Potency [13] | Potency [14] | Potency [15] | Potency [16] | activity change, negative = inhibition [17] 3.92% [at 18.9 µM] | activity change, negative = inhibition [18] -5.37% [at 19 µM] | Potency [19] | Potency [20]

COC(=O)c1ccc(C=O)cc1
inactive: Potency [1] | Potency [2] | Potency [3] | Potency [4] | Potency [5] | Potency [6] | Potency [7] | Potency [8] | Potency [9] | Potency [10] | Potency [11] | Potency [12] | Potency [13] | Potency [14] | Potency [15] | Potency [16] | Potency [17] | Potency [18] | Potency [19] | Potency [20]

Cc1ccc([N+](=O)[O-])c(C)c1
2.43 µM (active) and inactive: Potency [1]
18.2 µM (active) and inactive: Potency [9]
inactive: Potency [3] | Potency [4] | Potency [5] | Potency [6] | Potency [7] | Potency [8] | Potency [10] | Potency [11] | Potency [12] | Potency [13] | Potency [14] | Potency [15] | Potency [16] | Potency [17] | Potency [18] | Potency [19] | Potency [20]
1.93 µM (active) and inactive: Potency [2]

C1COCCN1
inactive: Potency [1] | Potency [2] | Potency [3] | Potency [4] | Potency [5] | Potency [6] | Potency [7] | Potency [8] | Potency [9] | Potency [10] | Potency [11] | Potency [12] | Potency [13] | Potency [14] | Potency [15] | Potency [16] | Potency [17] | Potency [18] | Potency [19] | Potency [20]

CCCCCCCC(=O)O
inactive: Potency [1] | Potency [2] | Potency [3] | Potency [4] | Potency [5] | Potency [6] | Potency [7] | Potency [8] | Potency [9] | Potency [10] | Potency [11] | Potency [12] | Potency [13] | Potency [14] | Potency [15] | Potency [16] | Potency [17] | Potency [18] | Potency [19] | Potency [20]
